This is part of a sample that, as a whole, favours compounds with a hit. Of some 79,000 tested, about 15% had one in any assay. Values without a mark were called inactive. Calls of active or inactive are those of the source. No stated cut-off is given here; in the data, active means growth inhibition above about 70%; inactive means the rest.
Assay: NCI Yeast Anticancer Drug Screen. Data for the bub3 strain (AID 167)
Conditions: S. cerevisiae bub3 mutant strain, at 50.0 µM (retest, dose inferred, filed as 5.0), active compounds read high
How it was run: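 Growth of a checkpoint-deficient yeast mutant is measured after compound exposure. Values represent inhibition relative to vehicle.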

Compound	growth inhibition
CC(=O)NNc1nc(C)c(C(=O)NNC(=O)C(=O)Nc2c(C)cccc2C(C)C)s1	87% (active)
COc1cc(C2CC(=O)c3ccccc3O2)ccc1O (centres undefined)	97% (active)
CCC1CCC2C3CC=C4CC(OC(C)=O)C(N)CC4(C)C3CCC12C (centres undefined)	95% (active)
COc1ccccc1C1c2cc3c(cc2OC(N2CCOCC2)C1C)OCO3 (centres undefined)	57%
O=C1C=C/C(=C(/c2ccc(O)c(O)c2)c2ccccc2S(=O)(=O)O)C=C1O	-3%
N#CSC#Cc1ccc(C#CSC#N)cc1	98% (active)
Cc1c2ccccc2c(CCl)c2ccc3ccccc3c12	99% (active)
Oc1ccc(C(=C(Br)c2ccccc2)c2ccc(O)cc2)cc1	99% (active)
Clc1ccc(/C=N/Nc2c3ccccc3nc3ccccc23)c(Cl)c1	92% (active)
CCCC#CCCOC(=O)c1cc([N+](=O)[O-])cc([N+](=O)[O-])c1	96% (active)
CCOc1ccc2c(c1)n([O-])c1ccccc1[n+]2=O	98% (active)
COc1ccc(/C(Cl)=C(\c2ccc(OCCN(C)C)cc2)c2ccc(OC(=O)C(C)(C)C)cc2)cc1	20%
CCCCCCCCCCCCCCCCSC(=NC)NC	99% (active)
N#Cc1ccc(Oc2nc3ccccc3nc2-c2ccccc2)cc1	86% (active)
Cc1ccc2c(c1)nc1n2C(N)=Nc2ccccc2S1	47%
COc1cc(NCc2ccc3nc(-c4ccccc4)c(N)nc3c2)cc(OC)c1OC	-10%
O=C(OCCC1CCCCC1)c1cc([N+](=O)[O-])cc([N+](=O)[O-])c1	82% (active)
O=C1c2ccc3ccccc3c2CCC1[n+]1ccc2ccccc2c1 (centres undefined)	63%
Cc1cc(NC(=S)SCc2ccc(Cl)cc2)c([N+](=O)[O-])cc1C	97% (active)
N#CC(O)C(Br)(Br)Br (centres undefined)	69%

Compound	growth inhibition
C[CH2][Ge]([CH2]C)[CH2]C.C[CH2][Ge]([Cl])[CH2]C.C[CH2][Ge][CH2]C	96% (active)
COC1C(=[N+]=[N-])C(=O)NC(=O)N1C1OC(COC(c2ccccc2)(c2ccccc2)c2ccccc2)C(O)C1O (centres undefined)	13%
CC(=O)Oc1ccc(C)c(C(C)C(Cl)(Cl)Cl)c1 (centres undefined)	4%
OC(c1ccccc1)c1cccc(Br)c1 (centres undefined)	68%
CC/C(=C1\C=CC(=O)S1)C(CC)c1ccc(OC(C)=O)cc1 (centres undefined)	99% (active)
COc1ccc(/C=C2/C(=O)NC3SC=C(c4cccc([N+](=O)[O-])c4)N23)cc1 (centres undefined)	13%
O=C1O/C(=C2\OC(=O)c3ccccc32)c2ccccc21	2%
Clc1ncccc1-n1cccc1/C=N\N=C/c1cccn1-c1cccnc1Cl	97% (active)
Clc1nc2cc3nc(Cl)c(Cl)nc3cc2nc1Cl	30%
CC(=O)c1c2c(cc3c1CC1(Cc4cc5c(cc4C1)C(=O)CCC5)C3)CCCC2 (centres undefined)	33%
CCCCOS(=O)(=O)c1ccc(C)cc1	-39%
C[N+]1(c2ccccc2)C=C(c2ccccc2)SC1=S (centres undefined)	67%
COc1ccc(/C=N/N=c2\[nH][nH]/c(=N\N=C\c3ccc(OC)c4ccccc34)c3ccccc23)c2ccccc12	78% (active)
CCCCCCCCCCCCCCCCN	98% (active)
CCCCCCCCCCCC[S+](C)C	74% (active)
CP(=O)(c1ccccc1)c1ccccc1	-20%
CCCCCCCCCCCC(=O)OC/C=C/COC(=O)c1ccccc1	46%
O=C(O)CCC(O)=C1S(=O)(=O)OCCOS1(=O)=O	3%
CCOC(=O)C1SC(=Nc2cccc(Cl)c2C)N=C1C (centres undefined)	88% (active)

Source: PubChem BioAssay (NCI)
